Measured values from PubChem BioAssay (EPA / NIEHS).
Activity calls are given as the source filed them. How the source made its calls: active means hit-call score of the fitted dose curve at least 0.9, where 1 is the maximum; inactive means score below 0.9.

What was measured:
[1] = ATG_GLI_CIS: Attagene CIS-FACTORIAL HepG2 Assay for human Zinc Finger Protein GLI1 (AID 2282945); details: HepG2, Attagene cis-factorial reporter mRNA, GLI element; actives raise or lower the signal
How it was run: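 Bidirectional curve fits relative to DMSO, using reporter mRNA levels from RT-PCR plus capillary electrophoresis. Cells were HepG2 transiently carrying cis-regulated reporter constructs, harvested 24 h after dosing.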

[2] = target: Bile acid receptor (Homo sapiens) (UniProt Q96RI1); assay: ATG_IR1_CIS: Attagene CIS-FACTORIAL HepG2 Assay for human Nuclear Receptor Subfamily 1 Group H Member 4 (NR1H4), IR1 submotif (AID 2282946); details: IR1 reporter transcription, actives raise or lower the signal
Sequence of Bile acid receptor (Homo sapiens) (Q96RI1 whole entry, looked up, the tested form may be a part): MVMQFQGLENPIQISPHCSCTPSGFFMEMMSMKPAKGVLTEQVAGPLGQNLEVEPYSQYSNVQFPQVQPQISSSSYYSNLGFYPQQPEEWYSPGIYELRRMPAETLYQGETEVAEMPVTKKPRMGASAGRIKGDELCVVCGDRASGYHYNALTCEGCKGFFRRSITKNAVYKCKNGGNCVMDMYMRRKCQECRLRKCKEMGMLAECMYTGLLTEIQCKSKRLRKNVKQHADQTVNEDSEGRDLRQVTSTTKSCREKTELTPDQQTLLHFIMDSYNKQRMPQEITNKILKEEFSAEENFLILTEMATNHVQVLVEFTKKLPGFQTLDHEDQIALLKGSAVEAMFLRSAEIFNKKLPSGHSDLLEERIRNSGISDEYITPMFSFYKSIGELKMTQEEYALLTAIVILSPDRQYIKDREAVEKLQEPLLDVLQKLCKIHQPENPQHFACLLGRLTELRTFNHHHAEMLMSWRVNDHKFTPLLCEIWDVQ
How it was run: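 Cells (human HepG2) carry transiently transfected cis-promoter reporter transcription units. Compounds are incubated 24 h, total RNA is reverse-transcribed and amplified, and labelled fragments are resolved by capillary electrophoresis. Curves use DMSO as baseline.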

[3] = ATG_GRE_CIS: Attagene CIS-FACTORIAL HepG2 Assay for human Glucocorticoid Response Elements (GRE) (AID 2282947); details: HepG2 GRE cis-reporter, Attagene multiplex mRNA; actives raise or lower the signal
How it was run: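 Transient MRTU transfection of human HepG2 liver cells; cis-regulated reporters report endogenous factors. 24 h dosing → RNA isolation → RT-PCR → 6-FAM primer extension → HpaI cut → CE fragment analysis. Bidirectional fit, DMSO negative control.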

[4] = ATG_ISRE_CIS: Attagene CIS-FACTORIAL HepG2 Assay for human Interferon Regulatory Factor 1 (IRF1) binding to an Interferon-Stimulated Response Element (ISRE) (AID 2282948); details: HepG2 ISRE cis-reporter (Attagene), mRNA transcription readout; actives raise or lower the signal
How it was run: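 HepG2 cells transiently transfected with multiplexed cis-promoter reporter units; after 24 h compound exposure, reporter mRNA quantified by RT-PCR, FAM labelling, HpaI digestion and capillary electrophoresis. Bidirectional fit versus DMSO baseline.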

[5] = ATG_M_32_CIS: Attagene CIS-FACTORIAL HepG2 Assay for M32 Transcription Factor (Internal Marker) (AID 2282949); details: HepG2 Attagene cis-factorial M32 reporter, mRNA; actives raise or lower the signal;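 further: background control marker of the multiplexed CIS panel rather than a real target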
How it was run: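 Fluorescent capillary electrophoresis peaks of HpaI-digested, FAM-labelled RT-PCR reporter products give the signal. Source: transiently transfected human liver HepG2 cells, 24 h after chemical dosing; bidirectional fitting against DMSO.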

[6] = ATG_M_06_CIS: Attagene CIS-FACTORIAL HepG2 Assay for M06 Transcription Factor (Internal Marker) (AID 2282950); details: HepG2 Attagene CIS-FACTORIAL M06 internal marker reporter; actives raise or lower the signal
How it was run: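 One of many multiplexed endpoints: HepG2 reporter mRNA after 24 h dosing, detected by RT-PCR and capillary electrophoresis fluorescence; gain or loss of signal analysed against DMSO.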

[7] = target: Hepatocyte nuclear factor 6 (Homo sapiens) (UniProt Q9UBC0); assay: ATG_HNF6_CIS: Attagene CIS-FACTORIAL HepG2 Assay for human Hepatocyte Nuclear Factor 6 (HNF6) (AID 2282952); details: HepG2 Attagene cis-factorial HNF6 reporter transcription; actives raise or lower the signal
Sequence of Hepatocyte nuclear factor 6 (Homo sapiens) (Q9UBC0 whole entry, looked up, the tested form may be a part): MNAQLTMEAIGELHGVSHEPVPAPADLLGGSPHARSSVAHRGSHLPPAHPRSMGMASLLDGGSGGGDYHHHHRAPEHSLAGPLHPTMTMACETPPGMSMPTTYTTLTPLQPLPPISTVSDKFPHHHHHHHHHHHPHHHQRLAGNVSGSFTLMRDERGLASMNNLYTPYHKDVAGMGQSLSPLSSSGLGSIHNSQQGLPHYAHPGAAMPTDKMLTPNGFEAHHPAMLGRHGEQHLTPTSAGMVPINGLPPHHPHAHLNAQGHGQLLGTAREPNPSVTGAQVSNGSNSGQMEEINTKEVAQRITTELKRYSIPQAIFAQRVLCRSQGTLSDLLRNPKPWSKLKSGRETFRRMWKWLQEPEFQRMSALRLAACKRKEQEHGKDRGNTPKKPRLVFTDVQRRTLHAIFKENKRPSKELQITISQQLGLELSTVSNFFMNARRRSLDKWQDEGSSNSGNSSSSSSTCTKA
How it was run: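 HepG2 cells transiently transfected with cis-element-driven multiplexed reporter units measuring endogenous transcription factor activity. After 24 h exposure, reporter mRNA quantified by RT-PCR, FAM-labelled fragments and capillary electrophoresis; bidirectional fitting versus DMSO.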

[8] = target: Heat shock factor protein 1 (Homo sapiens) (UniProt Q00613); assay: ATG_HSE_CIS: Attagene CIS-FACTORIAL HepG2 Assay for human Heat Shock Transcription Factor 1 (HSE) (AID 2282953); details: HepG2 HSE cis-reporter, Attagene RNA transcription; actives raise or lower the signal
Sequence of Heat shock factor protein 1 (Homo sapiens) (Q00613 whole entry, looked up): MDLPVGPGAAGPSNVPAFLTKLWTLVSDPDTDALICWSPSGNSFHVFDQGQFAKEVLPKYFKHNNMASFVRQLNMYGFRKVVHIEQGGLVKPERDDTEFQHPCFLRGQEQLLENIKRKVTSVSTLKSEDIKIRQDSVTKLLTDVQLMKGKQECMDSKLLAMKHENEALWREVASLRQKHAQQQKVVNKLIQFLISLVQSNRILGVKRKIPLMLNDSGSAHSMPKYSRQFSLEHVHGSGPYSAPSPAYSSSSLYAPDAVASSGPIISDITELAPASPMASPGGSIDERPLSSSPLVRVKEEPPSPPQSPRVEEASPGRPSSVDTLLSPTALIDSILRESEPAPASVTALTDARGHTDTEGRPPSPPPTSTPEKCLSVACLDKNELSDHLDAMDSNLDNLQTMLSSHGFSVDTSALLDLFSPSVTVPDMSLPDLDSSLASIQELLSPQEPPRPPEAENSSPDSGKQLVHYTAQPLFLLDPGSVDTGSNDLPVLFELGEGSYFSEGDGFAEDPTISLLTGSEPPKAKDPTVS
How it was run: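 Using HepG2 with transfected cis-driven reporter constructs, compound effects on endogenous factor activity are scored as reporter mRNA change at 24 h. Detection: RT-PCR, HpaI digestion, capillary electrophoresis; bidirectional fitting to DMSO.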

[9] = ATG_MRE_CIS: Attagene CIS-FACTORIAL HepG2 Assay for human Metal Responsive Element (MRE) (AID 2282954); details: HepG2 MRE cis-reporter transcription, Attagene multiplex; actives raise or lower the signal
How it was run: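 Transient MRTU transfection of HepG2 (FuGene 6); 24 h dosing; total RNA → oligo(dT) RT, PCR, 6-FAM primer extension, HpaI cut, CE. Bidirectional fit vs DMSO.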

[10] = ATG_PBREM_CIS: Attagene CIS-FACTORIAL HepG2 Assay for human Phenobarbital-responsive Enhancer Module (PBREM) (AID 2282955); details: HepG2 PBREM cis-reporter, Attagene multiplexed transcription; actives raise or lower the signal
How it was run: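 HepG2, transient MRTU transfection, 24 h dosing; RNA → oligo(dT) RT → PCR → 6-FAM extension → HpaI → CE. Bidirectional fit vs DMSO.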

[11] = target: Paired box protein Pax-6 (Homo sapiens) (UniProt P26367); assay: ATG_Pax6_CIS: Attagene CIS-FACTORIAL HepG2 Assay for human Paired Box 6 (PAX6) (AID 2282956); details: HepG2 CIS-FACTORIAL PAX6 reporter transcription, RNA readout; actives raise or lower the signal
Sequence of Paired box protein Pax-6 (Homo sapiens) (P26367 whole entry, looked up): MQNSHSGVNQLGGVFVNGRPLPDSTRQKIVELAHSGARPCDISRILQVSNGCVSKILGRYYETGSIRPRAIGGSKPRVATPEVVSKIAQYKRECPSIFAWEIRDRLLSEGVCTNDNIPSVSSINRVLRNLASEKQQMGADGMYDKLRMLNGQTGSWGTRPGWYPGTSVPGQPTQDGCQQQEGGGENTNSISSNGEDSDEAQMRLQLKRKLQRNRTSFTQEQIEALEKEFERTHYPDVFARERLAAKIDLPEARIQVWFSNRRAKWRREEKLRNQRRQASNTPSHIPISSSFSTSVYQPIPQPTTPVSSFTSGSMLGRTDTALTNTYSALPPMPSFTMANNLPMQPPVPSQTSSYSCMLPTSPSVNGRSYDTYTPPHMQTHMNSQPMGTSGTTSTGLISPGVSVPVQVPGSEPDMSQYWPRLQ
How it was run: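 HepG2 cells transiently transfected with multiplexed cis-promoter reporter units (endogenous TF activity) were dosed for 24 h. Reporter mRNA was quantified by RT-PCR, 6-FAM labeling, HpaI digestion and capillary electrophoresis; bidirectional fitting versus DMSO baseline.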

[12] = ATG_PXRE_CIS: Attagene CIS-FACTORIAL HepG2 Assay for human Pregnane X Receptor Element (PXRE) (AID 2282957); details: HepG2 Attagene CIS-FACTORIAL PXRE reporter, mRNA; actives raise or lower the signal
How it was run: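 HepG2 cells transiently transfected with cis-element-driven multiplexed reporter units; after 24 h chemical exposure, reporter mRNA measured by RT-PCR, 6-FAM labelling, HpaI digestion and capillary electrophoresis. Bidirectional fitting relative to DMSO.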

[13] = ATG_PPRE_CIS: Attagene CIS-FACTORIAL HepG2 Assay for human Peroxisome Proliferator-activated Response Element (PPRE) (AID 2282958); details: HepG2 PPRE cis-element reporter, Attagene transcription factor profiling; actives raise or lower the signal
How it was run: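 Transcript-level reporter induction in transfected HepG2 cells after 24 h chemical exposure, quantified by fluorescence from RT-PCR products separated by capillary electrophoresis.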

[14] = ATG_RORE_CIS: Attagene CIS-FACTORIAL HepG2 Assay for human RAR-related Orphan Receptor Element (RORE) (AID 2282959); details: HepG2 Attagene cis-factorial RORE reporter, mRNA; actives raise or lower the signal
How it was run: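 Multiplexed reporter assay measuring mRNA induction from a cis promoter element in transiently transfected HepG2 cells after 24 h treatment. Detection via RT-PCR and capillary electrophoresis fluorescence; DMSO serves as baseline.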

[15] = ATG_Sox_CIS: Attagene CIS-FACTORIAL HepG2 Assay for human SRY-box transcription factor (SOX) (AID 2282960); details: HepG2 Attagene cis-factorial SOX reporter, mRNA; actives raise or lower the signal
How it was run: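 Cells were transfected with reporter constructs under cis-regulatory promoters, then exposed to chemicals for 24 h. Reporter transcripts were quantified by fluorescence after RT-PCR and capillary electrophoresis; activity was fitted in both directions against DMSO.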

[16] = target: Transcription factor Sp1 (Homo sapiens) (UniProt P08047); assay: ATG_Sp1_CIS: Attagene CIS-FACTORIAL HepG2 Assay for human Specificity Protein 1 (Sp1) (AID 2282961); details: HepG2 Sp1 cis-reporter transcription, actives raise or lower the signal
Sequence of Transcription factor Sp1 (Homo sapiens) (P08047 whole entry, looked up): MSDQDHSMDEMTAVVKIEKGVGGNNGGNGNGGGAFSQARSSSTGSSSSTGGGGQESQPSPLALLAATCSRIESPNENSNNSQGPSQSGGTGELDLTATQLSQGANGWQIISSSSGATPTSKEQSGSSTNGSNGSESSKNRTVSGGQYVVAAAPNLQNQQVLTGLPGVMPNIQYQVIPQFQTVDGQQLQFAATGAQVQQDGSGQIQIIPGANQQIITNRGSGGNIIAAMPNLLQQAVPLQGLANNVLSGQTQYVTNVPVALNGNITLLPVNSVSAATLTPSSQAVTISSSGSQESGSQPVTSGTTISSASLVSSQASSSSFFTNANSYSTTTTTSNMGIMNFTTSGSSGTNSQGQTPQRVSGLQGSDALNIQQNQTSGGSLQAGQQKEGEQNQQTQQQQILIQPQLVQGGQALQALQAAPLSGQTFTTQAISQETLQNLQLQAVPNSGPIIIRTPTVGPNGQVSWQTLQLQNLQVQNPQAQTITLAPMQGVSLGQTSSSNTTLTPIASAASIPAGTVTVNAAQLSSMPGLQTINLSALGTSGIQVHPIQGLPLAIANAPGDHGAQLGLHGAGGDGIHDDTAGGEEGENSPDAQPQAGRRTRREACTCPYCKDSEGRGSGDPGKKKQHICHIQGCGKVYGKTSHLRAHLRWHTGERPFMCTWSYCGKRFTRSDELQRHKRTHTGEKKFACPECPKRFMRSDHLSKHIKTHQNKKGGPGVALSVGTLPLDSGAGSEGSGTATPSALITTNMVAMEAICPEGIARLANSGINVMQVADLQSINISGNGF
How it was run: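 Measures mRNA induction of an Sp1-linked reporter in HepG2 cells 24 h post-dosing. Multiplexed reporters read by RT-PCR and capillary electrophoresis; DMSO serves as negative control and baseline.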

[17] = ATG_SREBP_CIS: Attagene CIS-FACTORIAL HepG2 Assay for human Sterol Regulatory Element Binding (SREBP) (AID 2282962); details: HepG2 Attagene cis-factorial SREBP reporter, mRNA; actives raise or lower the signal
How it was run: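 HepG2 cells transiently transfected with multiplexed cis-element reporter units report endogenous transcription factor activity. After 24 h of chemical exposure, reporter mRNA was quantified by RT-PCR, 6-FAM labelling, HpaI digestion and capillary electrophoresis; bidirectional fits used DMSO as baseline.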

[18] = target: Signal transducer and activator of transcription 3 (Homo sapiens) (UniProt P40763); assay: ATG_STAT3_CIS: Attagene CIS-FACTORIAL HepG2 Assay for human Signal Transducer and Activator of Transcription 3 (STAT3) (AID 2282963); details: HepG2, Attagene cis-factorial STAT3 reporter transcription; actives raise or lower the signal
Sequence of Signal transducer and activator of transcription 3 (Homo sapiens) (P40763 whole entry, looked up): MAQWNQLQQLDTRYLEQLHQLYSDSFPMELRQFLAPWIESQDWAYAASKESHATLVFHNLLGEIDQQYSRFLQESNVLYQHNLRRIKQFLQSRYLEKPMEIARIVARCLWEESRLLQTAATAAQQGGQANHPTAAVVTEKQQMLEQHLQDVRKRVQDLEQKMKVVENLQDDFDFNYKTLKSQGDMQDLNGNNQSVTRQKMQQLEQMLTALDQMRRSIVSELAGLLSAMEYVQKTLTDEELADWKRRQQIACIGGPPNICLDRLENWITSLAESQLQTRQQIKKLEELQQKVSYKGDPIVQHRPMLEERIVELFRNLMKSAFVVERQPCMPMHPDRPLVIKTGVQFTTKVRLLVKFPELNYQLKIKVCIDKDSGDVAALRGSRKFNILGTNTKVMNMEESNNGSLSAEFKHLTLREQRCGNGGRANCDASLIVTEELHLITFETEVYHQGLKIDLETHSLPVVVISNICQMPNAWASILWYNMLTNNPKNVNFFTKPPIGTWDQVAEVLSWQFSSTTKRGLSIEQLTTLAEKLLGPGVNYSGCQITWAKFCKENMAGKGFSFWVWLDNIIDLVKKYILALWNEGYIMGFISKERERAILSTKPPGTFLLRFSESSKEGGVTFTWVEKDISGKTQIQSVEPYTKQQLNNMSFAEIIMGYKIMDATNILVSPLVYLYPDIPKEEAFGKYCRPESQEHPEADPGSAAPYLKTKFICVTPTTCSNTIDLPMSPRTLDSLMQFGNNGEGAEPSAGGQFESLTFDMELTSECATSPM
How it was run: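 Endogenous STAT3-responsive cis-element activity was read in transiently transfected HepG2 cells after 24 h treatment. Reporter transcripts were quantified via RT-PCR and capillary electrophoresis, with DMSO as negative control and bidirectional curve fitting.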

[19] = ATG_TA_CIS: Attagene CIS-FACTORIAL HepG2 Assay for human TA Basal Promoter (AID 2282964); details: HepG2 Attagene CIS-factorial TA basal promoter reporter; actives raise or lower the signal
How it was run: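 Transient MRTU transfection of HepG2 preceded 24 h compound exposure. Reporter mRNA levels were then read by RT-PCR with capillary electrophoresis, and this background-control endpoint was fitted bidirectionally to DMSO.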

[20] = target: Hypoxia-inducible factor 1-alpha (Homo sapiens) (UniProt Q16665); assay: ATG_HIF1a_CIS: Attagene CIS-FACTORIAL HepG2 Assay for human Hypoxia Inducible Factor 1 (HIF1A) (AID 2282951); details: HepG2 Attagene cis-factorial HIF1a reporter transcription; actives raise or lower the signal
Sequence of Hypoxia-inducible factor 1-alpha (Homo sapiens) (Q16665 whole entry, looked up): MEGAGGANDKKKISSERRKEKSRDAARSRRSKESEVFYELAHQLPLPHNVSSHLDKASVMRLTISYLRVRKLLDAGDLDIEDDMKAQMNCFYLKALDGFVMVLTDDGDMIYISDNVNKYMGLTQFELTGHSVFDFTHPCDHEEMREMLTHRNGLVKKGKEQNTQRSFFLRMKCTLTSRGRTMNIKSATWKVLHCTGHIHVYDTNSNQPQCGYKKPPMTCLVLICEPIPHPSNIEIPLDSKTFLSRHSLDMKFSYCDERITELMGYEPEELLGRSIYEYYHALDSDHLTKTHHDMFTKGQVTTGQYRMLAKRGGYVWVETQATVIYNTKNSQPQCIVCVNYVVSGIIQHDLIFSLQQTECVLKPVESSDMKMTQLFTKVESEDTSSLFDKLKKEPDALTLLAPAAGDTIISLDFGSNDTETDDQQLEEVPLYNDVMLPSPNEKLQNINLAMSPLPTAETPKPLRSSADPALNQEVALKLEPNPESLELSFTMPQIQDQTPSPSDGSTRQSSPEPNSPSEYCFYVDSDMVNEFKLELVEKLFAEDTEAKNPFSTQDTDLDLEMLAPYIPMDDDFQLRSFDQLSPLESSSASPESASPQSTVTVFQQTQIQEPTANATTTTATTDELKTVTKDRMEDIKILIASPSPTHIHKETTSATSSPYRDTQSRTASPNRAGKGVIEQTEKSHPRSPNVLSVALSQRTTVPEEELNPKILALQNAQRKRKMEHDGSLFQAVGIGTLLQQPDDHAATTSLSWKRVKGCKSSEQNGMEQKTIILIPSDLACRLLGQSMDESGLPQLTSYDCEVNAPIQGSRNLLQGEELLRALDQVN
How it was run: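 HepG2, transient cis-reporter library, 24 h dosing. RNA → RT (oligo dT) → PCR → 6-FAM primer extension → HpaI → CE. Bidirectional curve fit vs DMSO.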

Measured: AC50

N=C1C=CC(=C(c2ccc(N)cc2)c2ccc(N)cc2)C=C1
active: [3] 23.9 µM | [4] 33.4 µM | [8] 42.5 µM | [9] 48.2 µM | [11] 37.8 µM | [12] 56.6 µM | [17] 26 µM | [19] 81.3 µM
not listed: [20]
inactive: all other assays above

C=CC(=O)OCCCCCCCC(C)C
active: [2] 91.4 µM | [20] 71.8 µM | [12] 7.99 µM | [13] 71.1 µM | [14] 100 µM
not listed: [3]
inactive: all other assays above

Nc1ncnc2nc[nH]c12
not listed: [7] | [14] | [16] | [19] | [20]
inactive: all other assays above

COc1cc(O)c(C(=O)c2ccccc2)cc1S(=O)(=O)O
not listed: [3]
inactive: all other assays above

COc1nccnc1CC(C)C
not listed: [7] | [10] | [14] | [16]
inactive: all other assays above

O=C(O)C(F)(F)C(F)(F)C(F)(F)C(F)(F)C(=O)O
not listed: [20]
inactive: all other assays above

CCCCC/C=C\C/C=C\CCCCCCCC(=O)O
active: [2] 76.3 µM | [20] 26.6 µM | [8] 150 µM | [9] 149 µM | [11] 133 µM | [12] 64.1 µM | [13] 35.1 µM | [14] 39.6 µM | [19] 100 µM
inactive: [1] | [4] | [5] | [6] | [7] | [15] | [16] | [17] | [18]
